Screening data deposited in PubChem by several laboratories.
A selection: hits, their analogues and other compounds. The true share with any hit is near 9.6%.
PostGolgi ctrl = growth inhibition of yeast control strain, primary screen, counter-screen for post-Golgi transport modulator project; efflux-deficient yeast background strain, growth absorbance A615, 16 h; inhibition, % at 10 µM; 98,000 compounds, 5% hits; AID 738, 2007
hDAT+cocaine = changed hDAT dopamine uptake under cocaine IC80, either direction, primary screen, cocaine antagonist project, cell-based, LLC-PK1 hDAT, [14C]-dopamine uptake, MLSMR; Sodium-dependent dopamine transporter (Homo sapiens), Q01959; LLC-PK1 hDAT cells, [14C]-dopamine uptake with cocaine IC80; actives deviate in either direction; B-score at 10 µM; 110,000 compounds, 1.3% hits;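 active = Z score or B-score, a plate-position-corrected score, falls beyond the plate's 99.7% confidence bounds, in either direction; inactive = both scores lie inside the 99.7% bounds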;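 note: scored against the spread of the other compound wells on the same plate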
PostGolgi yeast = phenotypic screen on post-Golgi transport, primary screen. post-Golgi transport phenotypic cell assay. inhibition, % at 10 µM. 98,000 compounds, 0.9% hits. AID 739, 2007;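 note: yeast cells grown in 1536-well plates; yeast grown about 18 h at 30C before absorbance read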
PLAP act = PLAP enzyme activators, biochemical, luminescence, HTS; purified PLAP enzyme, luminescent substrate read-out; active compounds read high; 96,000 compounds, 1.2% hits; Alkaline phosphatase, placental type (Homo sapiens), P05187; AID 696, 2007; activation fold at 20 µM; in the data active = activation fold above about 2
Cav3 T inh = Cav3.2 calcium influx blockers – cell-based, Fluo-4 calcium fluorescence, FDSS, MLSMR library, primary screen; Voltage-dependent T-type calcium channel subunit alpha-1H (Homo sapiens), O95180; B-score at 10 µM; 100,000 compounds, 4% hits; Cav3.2-expressing cells; active compounds read low;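 active = single-dose well whose peak fluorescence ratio is a statistical outlier from its plate by either plate-standardised score or position-corrected B-score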
* hit, by the source's call; . = not tested or not shown. Cut-off read from the data, not from the text of the source, unless noted: active = inhibition above about 30%; inactive = the rest.

SMILES	PostGolgi ctrl	hDAT+cocaine	PostGolgi yeast	PLAP act	Cav3 T inh
COc1ccc(CCNC(=O)C2CC3Cn4c(nc5ccccc54)C3N2c2ccccc2)cc1 (stereo not given)	.	-1.4	.	.	-0.0354
O=C(NC1CCCCC1)c1cccc(COCC(F)(F)F)c1	.	-1.05	.	.	0.00814
CC1(C)Cc2ccccc2-c2nc(NCCO)n(-c3ccccc3)c(=O)c21	11.0	-0.162	21.1	1.8	-1.22
C/C(CC(C)(C)C1CCCCC1)=N\NC(N)=S	100.2*	-1.05	106.7*	0.8	-4.59*
N#Cc1c2c(c(NCc3cccnc3)n3c1nc1ccccc13)CCC2	11.8	0.852	-0.3	0.8	2
COc1ccc(Cl)cc1Nc1nc(C)cc(C)c1C(N)=O	.	0.547	.	.	.
COc1cccc(C(CC(=O)Nc2cccc3ccccc23)NC(=O)c2ccccc2)c1 (stereo not given)	0.8	0.546	-8.9	1.1	-1.26
Cc1[nH]c2ccccc2c1C1(O)C(=O)N(C(C)C)c2ccccc21 (stereo not given)	27.7	0.00947	-13.8	1	-2.9
CCCNS(=O)(=O)c1ccc(OCC(=O)N2CCC(C(=O)OCC)CC2)cc1	31.3*	-0.0281	-6.8	1	0.132
Cc1ccc(N(C(=O)CCC(=O)Nc2cc(C)on2)C(C(=O)NC2CCCC2)c2cccs2)cc1 (stereo not given)	35.6*	2	0.3	0.9	-4.81
O=Cc1cc2ccccc2nc1SCc1ccc(Cl)cc1	22.7	-1.8	67.6*	0.9	-1.16
COc1ccccc1NC(=S)NNC(=O)c1ccc(O)cc1	-4.3	0.581	8.7	2.4*	0.364
CCCC(C)C(=O)Nc1ccc2c(c1)OCCO2 (stereo not given)	3.0	-0.768	-2.4	0.9	-0.0911
O=C(Nc1ccc2c(c1)OCO2)c1ccncc1	-1.0	-1.47	-3.5	0.9	-0.231
CC(=O)c1cccc(NC2c3ccccc3C(=O)N2Cc2ccc3c(c2)OCO3)c1 (stereo not given)	18.0	0.303	-1.9	1	-0.138
O=C1N(CC(=O)N2CCc3ccccc32)CCN1Cc1ccc(Cl)cc1	5.1	-0.116	17.5	1	-4.53*
COc1ccc(S(=O)(=O)N(Cc2cccs2)C2CCCC2)cc1	30.6*	-0.653	-10.9	0.9	.
Cn1c(SCc2c(Cl)cccc2Cl)nc(C(F)(F)F)cc1=O	16.0	1.72	-19.3	1	-0.76
CN(C)S(=O)(=O)c1ccc(S(=O)(=O)NC2CCOC(C)(C)C2)cc1 (stereo not given)	.	0.0138	.	.	-1.83
COC(=O)c1ccc(COc2ccccc2/C=N/NS(=O)(=O)c2ccc(C)cc2)cc1	19.0	1.61	-9.8	1.1	-1.49
CCCC1=C(C(=O)OCC)C(c2ccc(N(C)C)cc2)n2ncnc2N1 (stereo not given)	9.9	0.661	22.1	1.2	-1
COc1ccccc1-n1c(SCC(=O)N2CCOCC2)nc(O)c(Cc2ccccc2)c1=O	-8.4	-0.119	-4.0	1.2	-0.748
COc1ccccc1NC(=O)N1CCc2[nH]c3ccc(Cl)cc3c2C1	8.3	1.48	3.7	1	-5.12*
CCOC(=O)C1=C(c2ccccc2)O/C(=C(/C#N)C(F)(F)F)S1	39.1*	-1.52	3.3	0.8	-2.41
Cc1nnsc1C(=O)NNS(=O)(=O)c1ccccc1	37.7*	-0.594	1.6	1.1	0.0691
SMILES	PostGolgi ctrl	hDAT+cocaine	PostGolgi yeast	PLAP act	Cav3 T inh
CCOc1ccc(CNC(=S)N/N=C\c2ccc([N+](=O)[O-])cc2)cc1	40.0*	-1.52	1.6	.	-0.108
O=C(COc1ccc([N+](=O)[O-])cc1)NN=C1CCCC1	6.3	0.744	0.5	0.9	-0.861
Cc1nc(-c2cccc(S(=O)(=O)N3CCC(C)CC3)c2)cs1	37.6*	0.694	-6.6	0.9	-3.44
C(=C/c1ccnc2nc(SC/C=C/c3ccccc3)nn12)/c1ccccc1	5.1	-0.139	-1.2	1	-0.361
CCNC(=O)N1CCOCC1	-5.1	-0.974	-6.5	0.9	-0.194
O=C(CSc1nc2ccccc2s1)Nn1cnnc1	-3.6	-0.0742	17.7	1.2	-0.257
O=C1CCCc2nn(-c3ccccc3)c(-c3ccncc3)c21	1.6	0.0816	2.3	1	-0.00408
COc1cc2c(cc1OC)C(c1ccccc1O)N(C1CC(=O)N(c3ccccc3)C1=O)CC2 (stereo not given)	-1.7	.	-7.8	1.8	.
O=C(Nc1ccc(Cl)c(Cl)c1)N1CC=CCC1	8.6	0.268	-12.1	0.9	-0.288
CC(c1ccccc1)N1CCn2c(nc3cc(NC(=O)c4cccs4)ccc32)C1 (stereo not given)	-1.0	2.74*	0.2	1.9	-1.47
COC(=O)c1c(NC(NC(=O)C(C)(C)C)C(Cl)(Cl)Cl)sc2c1CCC2 (stereo not given)	50.7*	-1.26	-1.9	1.1	-0.152
CC1CN(c2nc(-c3ccccc3)nc3ccccc23)CC(C)O1 (stereo not given)	41.0*	0.272	2.9	0.9	0.205
C=C1/C(=C\C=C2/CCC[C@]3(C)[C@@H]([C@H](C)CCCC(C)(C)O)CC[C@@H]23)C[C@@H](O)C[C@@H]1O	.	1.53	.	.	-0.113
COCc1nnc(NC(=O)c2ccc(S(=O)(=O)N3CCCCCC3)cc2)o1	10.0	-0.407	-4.6	1.4	-0.365
O=C(/C=C/c1ccccc1)c1ccccc1	.	0.541	.	.	-0.736
CCc1cc(-c2[nH]ncc2-c2ccc3c(c2)OCO3)c(O)cc1O	.	.	.	2.5*	.
CC(OC(=O)C1CCN(S(=O)(=O)c2ccc(Cl)cc2)CC1)C(=O)N1CCc2ccccc21 (stereo not given)	22.6	-0.325	7.7	1.9	-4.65*
CCCc1cc(-c2[nH]ncc2-c2ccc3c(c2)OCCCO3)c(O)cc1OC	39.8*	0.769	15.2	.	-1
O/N=C/c1ccccc1OCc1ccccc1Cl	15.4	-0.286	-1.7	1	-1.45
COc1ccc(-c2nc3n(n2)C(c2ccccc2)C2=C(CCCC2=O)N3)cc1OC (stereo not given)	-7.3	1	4.0	1	0.543
O=C(NCc1cccnc1)c1cc(-c2ccccc2)on1	-1.7	3.64*	-8.6	1.2	0.281
COc1cc2nc(CN3C(=O)c4ccccc4C3=O)oc(=O)c2cc1OC	3.0	0.00711	15.2	1	-2.8
CC1CCCN(C(=O)C(Cc2ccccc2)n2cccc2)C1 (stereo not given)	6.1	-0.00292	-9.6	1.1	-3
COc1cc(C(=O)NCCOc2cccc(C)c2)c(Br)c(OC)c1OC	13.6	2.11	-5.5	1	-0.0078
COC(=O)c1c(NC(=O)c2ccc(Br)s2)sc2c1CCC2	15.1	-0.434	4.7	1	0.391
COc1cc(S(=O)(=O)NCCN2CCOCC2)c(OC)cc1Cl	32.4*	0.0374	-3.5	1.3	-0.564
O=C(Nc1cccc(Cl)c1)c1ccc2c(=O)n3c(nc2c1)CCCCC3	21.9	1.12	7.1	0.8	-5.66*
CCC(C)(C)NC(=O)C(c1ccco1)N(C(=O)CNC(=O)c1cccs1)c1cccnc1 (stereo not given)	.	-8.17*	.	.	0.0898
CCc1ccccc1NC(=O)CSc1nnc(-c2ccco2)n1N	-0.5	-0.664	3.5	0.9	0.0565
